# ERG Ets-DNA blk – ERG Ets/DNA interaction inhibition; P11308; fluorescence polarization, His-ERG Ets domain / labelled DNA; Potency, µM (series often up to 76.9 µM), actives largely listed as inhibitors; actives 0.028% (n = 370,000); AID 624246; active = well fitted inhibition curve with a large enough effect in the polarisation, with a control signal flat; the % refers to the polarisation;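 note: polarization taken with two DNA probes labelled with fluorescein and Texas red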
#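 His-tagged ERG Ets domain (1 uM in the protein solution; 300mM KCl, 50mM Tris-HCl, 1mM EDTA, 1mM DTT, pH 7.5) received compound, then a probe mix of 5 nM fluorescein-DNA and 100nM Texas-615-DNA. Fluorescence polarization was read for both dyes.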
# D3 ag – D3 dopamine receptor (human) agonism | P35462 | D3R DiscoveRx beta-arrestin cells, luminescence, 90 min | max activation, % | actives 0.58% (n = 410,000); in the data active = max activation above about 30%
# Target sequence (P35462 whole entry, looked up): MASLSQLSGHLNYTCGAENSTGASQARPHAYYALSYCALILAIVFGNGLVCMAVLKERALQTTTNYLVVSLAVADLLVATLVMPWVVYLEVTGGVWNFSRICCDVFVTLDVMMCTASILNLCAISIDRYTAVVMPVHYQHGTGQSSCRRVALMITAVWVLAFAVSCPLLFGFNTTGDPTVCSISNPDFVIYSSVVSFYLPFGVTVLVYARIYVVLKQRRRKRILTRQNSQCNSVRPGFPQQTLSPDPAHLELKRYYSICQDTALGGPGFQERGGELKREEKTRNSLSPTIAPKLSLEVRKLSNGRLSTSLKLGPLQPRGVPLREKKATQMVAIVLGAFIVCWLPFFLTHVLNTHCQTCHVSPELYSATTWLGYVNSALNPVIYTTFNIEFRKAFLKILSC
#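 Agonist-mode cell screen: cells plated at 1500/well and incubated overnight at 37 °C, then exposed to library compounds for 90 min at 37 °C. Detection reagent was added for 30–60 min at room temperature, and luminescence was read.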
# D1 PAM – potentiators of human D1 dopamine receptor; actives 0.036% (n = 360,000); HEK293 TREx D1 cells, calcium flux, dopamine EC20 potentiation; P21728; potentiation, % at 10 µM; in the data active = potentiation above about 30%
# D1 ag – agonists of human D1 dopamine receptor. P21728. activation, % at 2 µM. HEK293 T-REx D1 cells, calcium flux, agonist mode. actives 1% (n = 360,000); in the data active = activation above about 30%
#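 Tetracycline-induced HEK293 TREx D1 cells, force-coupled to calcium signalling, were dye-loaded with a no-wash calcium kit. Compound was pin-added after a 10 s baseline. Fluorescence was read kinetically at 1 cycle/s for 180 s, with calcium rises flagged as agonism.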
# D3 antag – antagonists of human D3 dopamine receptor; P35462; max response, negative = inhibition, %; actives 2.5% (n = 360,000); AID 652054; D3R cells, DiscoveRx beta-arrestin luminescence, antagonist mode; stronger effect = lower value; in the data active = max response below about -50%
#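 Cells plated overnight at 1500 cells/well, then exposed to library compounds with dopamine controls for 90 minutes at 37 degrees C. DiscoveRx reagent added for 30–60 minutes at room temperature; luminescence read, quantitative HTS format.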
# D1 antag – antagonists of human D1 dopamine receptor; HEK293 TREx D1 cells, calcium flux, dopamine EC80; stronger effect = lower value; AID 504652; P21728; activity change, negative = inhibition, % at 10 µM; actives 3.2% (n = 360,000); in the data active = activity change below about -30%
#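 Cells carrying a force-coupled, tetracycline-inducible human D1 receptor report calcium flux. Each well gets a 10 s baseline, compound with 180 s monitoring, then an EC80 dopamine stimulus with a second 180 s kinetic read.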
# A number is an active result; - = inactive; ? = inconclusive; . = no result shown; ! = a repeat was not active. The list is not random: actives were taken first. Their share in the collection is about 6.1%.
SMILES,ERG Ets-DNA blk,D3 ag,D1 PAM,D1 ag,D3 antag,D1 antag
O=[N+]([O-])c1cc([N+](=O)[O-])c2cc3ccccc3nc2c1,-,-,-,-,-80,-
CCCCOc1ccc(CSc2nc(C)[nH]c2[N+](=O)[O-])cc1[N+](=O)[O-],-,-,-,-,-,-31.0
O=S(=O)(CC(CN1CCCCC1)N1CCCCC1)c1ccc2ccccc2c1 (stereo unspecified),-,-,-,-,-85,-
O=C(Cc1ccc2c(c1)OCCO2)N1CCN(S(=O)(=O)c2cccs2)CC1,-,-,-,-,-,-34.9
CCN1CCCC1CNC(=O)c1cc(OC)c(OC)c(OC)c1 (stereo unspecified),-,-,-,-,-61,-
CC(=O)NNC(=O)c1sc(=S)n(C)c1C,-,-,-,-,-,-
COc1ccc(Cn2ccnc2SCC(=O)NC2CCCC2)cc1,-,-,-,-,-,-67!
Cc1ccc(CNC(=O)c2cccc3c2C(=O)c2ccc(N4CCCCC4)cc2S3(=O)=O)cc1,-,-,-,97,-,-
O=C(CCN1CCN(c2ccc(F)cc2)CC1)Nc1ccccc1F,-,-,-,-,-,-
CCOC(=O)c1ccc(NC(=S)N(CCCN2CCCC(C)C2)Cc2ccco2)cc1 (stereo unspecified),-,-,-,-,?,-39
O=C(NCCc1ccccc1)/C(=C\c1cccc([N+](=O)[O-])c1)NC(=O)c1ccco1,-,-,-,-,-,-34.1
Cc1ccc2nc(N3CCN(C(=O)c4ccccc4F)CC3)c(C#N)cc2c1,-,-,.,.,-,.
CCOC(=O)c1nnn2c1nc(N1CCCCC1)c1ccccc12,-,-,-,-,-,-42
CCOC(=O)CSc1ccc(C(=O)N2CCN(C)CC2)cc1[N+](=O)[O-],-,-,-,-,-,-
COc1cccc(NC(=S)N(CCCN2CCC(C)CC2)Cc2cccs2)c1,-,-,-,-,-84,-
CN(CCCC[C@H](CNCc1ccc(-c2ccccc2)cc1)N1C[C@H](c2ccccc2)N(CCc2ccc(Cl)c(Cl)c2)C(=O)C1=O)Cc1ccc(-c2ccccc2)cc1,.,.,-,-,.,-
C/C(=N\NC(N)=O)c1ccc(-n2ccnc2)cc1,-,-,-,-,-,-44
CC1CN(C)C(C)C/C1=N/Oc1ccccc1[N+](=O)[O-] (stereo unspecified),-,-,-,-,-,-
COc1ccccc1OC(C)C(=O)Nc1cccc(-c2nc3ccccc3o2)c1 (stereo unspecified),-,-,-,32,.,-
Fc1ccc(-c2nc3c(Cl)cc(C(F)(F)F)cn3c2Cc2cccc(F)c2)cc1,.,-,.,.,-,.
Cc1ccc(CNC(=O)C2CCC(=O)N2Cc2ccccc2Cl)cc1 (stereo unspecified),-,-,-,-,-,-
COc1cccc(OCCNCc2ccccc2)c1,-,-,33.6,-,-79.0,-
COc1cccc(OCc2nc3ccccc3n2Cc2ccccc2C)c1,-,-,-,40,.,-
Cc1cc(C(=O)N2CCN(c3ccc([N+](=O)[O-])cc3)CC2)no1,-,-,-,-,-,-
Cc1ccc(Nc2nc(-c3ccccc3)nc3ccccc23)cc1,-,-,-,-,.,-30
SMILES,ERG Ets-DNA blk,D3 ag,D1 PAM,D1 ag,D3 antag,D1 antag
Clc1ccccc1OCCCCN1CCCC1,-,-,-,-,-85,-
CSc1ncnc2c1ncn2CCCN1CCN(Cc2cccc3ccccc23)CC1,.,-,.,.,-60,.
O=C(COC(=O)CCC(=O)c1ccc(F)cc1)Nc1ccccc1,-,-,-,-,-,-
COc1cccc(CNC(=O)CCc2c(C)nn(-c3ccc(N4CCCC4)nn3)c2C)c1,-,-,-,-,.,-40
Cc1cc(C(=O)NN)c2cc(Br)ccc2n1,.,-,-,-,-,-35
CCc1ccc(C(O)(CC(C)C)C(CN2CCOCC2)c2ccccc2)cc1 (stereo unspecified),-,-,-,-,-,-
Nc1ccc2nc(SCC(=O)Nc3ccc(N4CCOCC4)c(Cl)c3)sc2c1,-,-,-,-,-,-33.8
Oc1c(C=Nc2cccnc2)sc2ccccc12,-,-,-,-,-65,-
COc1cc(C2C=C(C34CC5CC(CC(C5)C3)C4)NC(=S)N2)cc(OC)c1OC (stereo unspecified),-,-,-,-,-82,-
O=S(=O)(c1ccc(F)c(Cl)c1)N1CCN(C/C=C/c2ccccc2)CC1,-,-,-,-,-,-
CC1(c2ccc(OC(F)F)cc2)NC(=O)N(CC(=O)Nc2ccc(F)cc2)C1=O (stereo unspecified),-,-,-,-,-,-
Cc1oc(-c2ccccc2F)nc1CS(=O)(=O)CC(=O)NCCCN1CCc2ccccc2C1,-,-,-,-,-77,-
O=C(NCC1CCCO1)c1ccc(S(=O)(=O)N2CCC(c3nc4ccc(Cl)cc4[nH]3)CC2)cc1 (stereo unspecified),.,-,-,-,-61.9,-
O=C(Nc1cccnc1)C1Cc2c(-c3ccccc3Oc3ccccc3)ccnc2O1 (stereo unspecified),.,-,.,.,-,.
C=Cn1nc(C)c2ccccc2c1=O,-,-,-,-,-,-
CCc1ccc(N(C(=O)c2snc(C(N)=O)c2N)C(C(=O)NCC2CCCO2)c2cccs2)cc1 (stereo unspecified),-,-,-,-,-,-
Cc1ccc2cc3cc(C(=O)NCCCN4CCc5ccccc5C4)oc3nc2c1,-,-,-,-,-55,-
Cc1ccc(NC(=O)CN2CCN(c3ccccn3)CC2)cc1S(=O)(=O)N(C)C,-,62,-,-,-,-
OC(c1ccccc1)C1CN(Cc2ccccc2)CCC1(O)c1ccccc1 (stereo unspecified),.,-,-,-,-59,-
O=C(c1cccc(C(F)(F)F)c1)N1CCN(c2cc(=O)[nH]nc2-c2ccccc2)CC1,-,-,-,-,-,-
Cc1cccc(C(=O)NCCc2ccc(S(N)(=O)=O)cc2)c1[N+](=O)[O-],-,-,-,-,-,-
O=C(/C=C/c1cccc(Cl)c1Cl)OCC(=O)N1CCOCC1,-,-,-,-,-59,-
CN1CCN(/N=C/c2ccc(-c3ccccc3)cc2)CC1,-,-,-,72,-,-76
Cc1ccc(NC(=O)Cn2c(=O)n(CCc3ccccc3)c(=O)c3sc4ccccc4c32)cc1C,-,-,-,-,.,-
CCOc1ccc(-n2nnnc2SCC(=O)NNC(=O)c2ccco2)cc1,-,-,-,-,-,-38
SMILES,ERG Ets-DNA blk,D3 ag,D1 PAM,D1 ag,D3 antag,D1 antag
CC(=O)OC1CCC2(C)C(CCC3C4CC=C(C(C)=O)C4(C)OC(=O)CC32)C1 (stereo unspecified),.,-,.,.,-93.5,.
CCOc1ccc(C(=O)N[C@H](C(=O)NNC(=O)c2cccs2)C(C)C)cc1,-,-,.,.,-,.
COc1ccc(S(=O)(=O)NCCc2cn3ccsc3n2)cc1,-,-,-,-,.,-45
O=C(COC(=O)CNC(=O)c1ccc(Cl)cc1Cl)Nc1cccc(S(=O)(=O)N2CCCC2)c1,.,-,-,-,-,-32
CC1OC(CC(=O)O)CC2=C1C(=O)c1c(O)cccc1C2=O (stereo unspecified),-,-,.,.,-94.0,.
CC(NC(=O)c1cc2c(=O)n3ccccc3nc2n(CC2CCCO2)c1=N)c1ccccc1 (stereo unspecified),-,-,.,-,-,-
